Test [1] has as its target Albumin (Bos taurus) (UniProt P02769). The experiment in a line: bovine serum albumin binders on microarray, profiling panel, artefact control for SMM control protein annotation, biochemical, small-molecule microarray, Alexa647 label, 635/667 nm fluorescence (AID 1118).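 Also: score merges 667 nm emission intensity and signal-to-noise per printed compound spot.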 The settings on record: BSA-A647 binding, fluorescence 635 nm, higher = more signal.
Test [2] can be described thus: small-molecule microarray binders of probe aXIP, primary screen, biochemical, NeuroSMM set, 635/667 nm fluorescence (AID 1119).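 Also: probe is the protein aXip251-270 applied at 1 µg/mL to compound-printed slides; binding of probe to printed compounds measured as 667 nm fluorescence plus signal to noise.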 The settings on record: higher = more signal, called active from +8 up or from −8 down.
The nature of test [3]: small-molecule binders of probe aNOTCH3, primary screen, biochemical, small-molecule microarray, 635/667 nm fluorescence (AID 1120).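 Also: probe is a biotin-tagged antibody raised against NOTCH3 rather than NOTCH3 protein; score merges spot fluorescence near 667 nm with spot signal to noise.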 The settings on record: higher = more signal.
Test [4] is described as follows: small-molecule binders of probe aNOTCH2, primary screen, biochemical, small-molecule microarray, 635/667 nm fluorescence (AID 1121).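 Also: score merges feature fluorescence read at 667 nm with its signal to noise.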 As to conditions: higher = more signal.
Test [5] has as its target Carbonic anhydrase 2 (Homo sapiens) (UniProt P00918). Description: CAII small-molecule binders, profiling panel, biochemical, small-molecule microarray, Alexa647-labelled CAII (AID 1122). The settings on record: CAII-A647 binding fluorescence, higher = more signal.
A short description of test [6]: COS7 lysate on small-molecule microarray, probe aHis, 635 nm (AID 1123).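 Also: z-score combines 667nm fluorescence intensity with signal-to-noise per printed compound spot.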 As to conditions: COS7 cell lysate, fluorescence, higher = more signal.
Test [7] is described as follows: compound binding in COS7 lysate, probe aLAP1, primary screen, cell lysate, small-molecule microarray (AID 1124).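 Also: lysate comes from COS7 cells expressing LAP1 and is applied at 0.3 µg/mL; score merges spot fluorescence near 667 nm with signal-to-noise over triplicate slides.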 As to conditions: probe aLAP1, fluorescence, higher = more signal.
The subject of test [8] is Sam68 (KHDRBS1). The experiment in a line: Sam68 small-molecule binders, primary screen, biochemical, small-molecule microarray, 635 nm fluorescence (AID 1125).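 Also: score merges 667 nm channel intensity with signal to noise over triplicate slides.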 The settings on record: small-molecule microarray binding, higher = more signal.
The subject of test [9] is Chordin-like protein 2 (CHRDL2). The experiment in a line: CHRDL2 small-molecule binders, primary screen, biochemical, small-molecule microarray, 635 nm fluorescence (AID 1126).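 Also: printed compound slides probed with Chrdl2 protein at 4 µg/mL for 1 h at 4 C; score merges 667 nm emission intensity with signal to noise over three replicate slides.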 The settings on record: small-molecule microarray binding, fluorescence 635 nm; higher = more signal.
Test [10] deals with Concanavalin-A (Canavalia ensiformis) (UniProt P02866). The experiment in a line: ConA small-molecule binders, primary screen, artefact control for SMM control protein annotation, biochemical, small-molecule microarray, Alexa647 label, 635 nm (AID 1127).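 Also: z combines 667 nm emission intensity with signal-to-noise across three replicate slides.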 The settings on record: ConA-A647 binding fluorescence, higher = more signal.
Test [11] can be described thus: anti-His antibody binders, primary screen, artefact control for SMM control protein annotation, biochemical, small-molecule microarray, 635 nm fluorescence (AID 1128).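 Also: score merges feature fluorescence with signal-to-noise for each printed compound spot.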 As to conditions: anti-His Alexa647 antibody binding, higher = more signal.
The test system of test [12] is Human papillomavirus type 1a E7 protein (residues 1-88). Description: HPV1a E7 small-molecule binders, primary screen, biochemical, small-molecule microarray, residues 1-88, 635 nm (AID 1129). The settings on record: small-molecule microarray binding, fluorescence 635 nm; higher = more signal.
The target in test [13] is Focal adhesion kinase 1 (Homo sapiens) (UniProt Q05397). Description: small-molecule microarray binders of FAK, primary screen, biochemical, 635/667 nm fluorescence, BSA, DTT (AID 1130).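 Also: composite of spot emission at 667 nm and signal to noise over triplicate slides.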 The settings on record: PTK2 binding, 635 nm fluorescence, higher = more signal.
Test [14] relates to Fibrinogen (Alexa647-labelled). The experiment in a line: fibrinogen binders on compound microarrays, profiling panel, artefact control for SMM control-protein annotation, biochemical, small-molecule microarray, 635/667 nm fluorescence (AID 1131).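 Also: z-score merges 667 nm fluorescence with per-spot signal-to-noise over triplicate slides.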 As to conditions: fibrinogen-A647 binding fluorescence, higher = more signal.
Test [15] addresses Follistatin (Homo sapiens) (UniProt P19883). Description: follistatin binders on small-molecule microarrays, primary screen, biochemical, small-molecule microarray, 635/667 nm fluorescence (AID 1132). The settings on record: FST binding, 635 nm fluorescence, higher = more signal.
Test [16] has as its target Fibroblast growth factor 2 (Homo sapiens) (UniProt P09038). The experiment in a line: FGF2 binders on small-molecule microarrays, primary screen, biochemical, small-molecule microarray, 635/667 nm fluorescence (AID 1133). As to conditions: small-molecule microarray binding, FGF2, fluorescence 635/667; higher = more signal.
Test [17] in a line: mitochondrial membrane potential change in A549 cells, profiling panel, cell-based, JC-1 fluorescence, basal, 24 h, 100 nL (AID 1138).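 Also: A549 lung adenocarcinoma cells under basal conditions with no added stimulus; test concentration not given here.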 As to conditions: higher = more signal.
For test [18], the system named is Lefty1. Description: Lefty1 binders on small-molecule microarrays, primary screen, biochemical, small-molecule microarray, 635/667 nm fluorescence (AID 1139). The settings on record: small-molecule microarray binding, fluorescence 635/667; higher = more signal.
For test [19], the system named is wheat germ agglutinin (Triticum aestivum), Alexa647-labelled. Description: wheat germ agglutinin binders on compound microarrays, profiling panel, artefact control for SMM control-protein annotation, biochemical, small-molecule microarray, 635/667 nm fluorescence (AID 1140).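 Also: score merges 667 nm feature emission with signal to noise over triplicate slides.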 As to conditions: WGA-A647 binding, 635 nm fluorescence, higher = more signal.
The target of test [20] is Luciferin 4-monooxygenase (Photinus pyralis) (UniProt P08659). Description: firefly luciferase enzyme inhibitors, primary screen, biochemical, luminescence, purified enzyme, 2006 set (AID 1141).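 Also: cell-free assay with purified firefly luciferase at 100 ng per well in PBS; test concentration not given here.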 The settings on record: SteadyGlo luminescence, 30 min, higher = more signal, called active from +8 up or from −8 down.

This note sets out measurements from PubChem BioAssay.

The source made the active and inactive calls.

Albumin (Bos taurus), sequence (P02769 whole entry, looked up): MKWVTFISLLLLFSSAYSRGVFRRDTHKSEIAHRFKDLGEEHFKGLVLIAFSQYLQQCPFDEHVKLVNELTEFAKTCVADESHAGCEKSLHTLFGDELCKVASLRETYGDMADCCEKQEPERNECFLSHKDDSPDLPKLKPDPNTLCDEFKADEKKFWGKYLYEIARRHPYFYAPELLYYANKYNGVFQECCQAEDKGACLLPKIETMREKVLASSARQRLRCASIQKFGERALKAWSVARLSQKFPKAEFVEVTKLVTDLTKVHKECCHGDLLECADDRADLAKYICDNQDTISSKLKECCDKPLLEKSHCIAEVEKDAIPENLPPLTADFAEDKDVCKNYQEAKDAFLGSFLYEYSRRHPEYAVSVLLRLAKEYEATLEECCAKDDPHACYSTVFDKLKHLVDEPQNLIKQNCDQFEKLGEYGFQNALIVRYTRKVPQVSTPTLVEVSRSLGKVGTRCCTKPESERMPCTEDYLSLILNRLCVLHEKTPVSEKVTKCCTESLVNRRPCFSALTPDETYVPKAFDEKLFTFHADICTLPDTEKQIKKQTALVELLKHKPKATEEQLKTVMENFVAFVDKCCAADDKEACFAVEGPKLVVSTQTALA
Follistatin (Homo sapiens), sequence (P19883 whole entry, looked up): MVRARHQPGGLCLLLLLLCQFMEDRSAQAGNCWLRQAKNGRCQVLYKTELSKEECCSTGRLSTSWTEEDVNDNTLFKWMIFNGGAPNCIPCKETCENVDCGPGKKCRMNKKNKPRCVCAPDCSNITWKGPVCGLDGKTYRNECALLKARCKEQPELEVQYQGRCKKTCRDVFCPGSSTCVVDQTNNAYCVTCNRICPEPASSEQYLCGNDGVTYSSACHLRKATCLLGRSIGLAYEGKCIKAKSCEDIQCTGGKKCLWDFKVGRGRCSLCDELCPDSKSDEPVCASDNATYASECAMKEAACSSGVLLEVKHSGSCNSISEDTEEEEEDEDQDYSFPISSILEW
Concanavalin-A (Canavalia ensiformis), sequence (P02866 whole entry, looked up): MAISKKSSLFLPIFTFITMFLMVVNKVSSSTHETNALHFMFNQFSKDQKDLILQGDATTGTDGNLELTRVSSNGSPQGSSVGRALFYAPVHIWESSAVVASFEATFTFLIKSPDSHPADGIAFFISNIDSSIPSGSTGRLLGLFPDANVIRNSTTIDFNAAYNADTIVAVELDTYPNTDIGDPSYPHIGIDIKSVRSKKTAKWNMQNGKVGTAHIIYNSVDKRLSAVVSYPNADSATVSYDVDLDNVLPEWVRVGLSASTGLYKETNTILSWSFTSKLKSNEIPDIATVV
Focal adhesion kinase 1 (Homo sapiens), sequence (Q05397 whole entry, looked up): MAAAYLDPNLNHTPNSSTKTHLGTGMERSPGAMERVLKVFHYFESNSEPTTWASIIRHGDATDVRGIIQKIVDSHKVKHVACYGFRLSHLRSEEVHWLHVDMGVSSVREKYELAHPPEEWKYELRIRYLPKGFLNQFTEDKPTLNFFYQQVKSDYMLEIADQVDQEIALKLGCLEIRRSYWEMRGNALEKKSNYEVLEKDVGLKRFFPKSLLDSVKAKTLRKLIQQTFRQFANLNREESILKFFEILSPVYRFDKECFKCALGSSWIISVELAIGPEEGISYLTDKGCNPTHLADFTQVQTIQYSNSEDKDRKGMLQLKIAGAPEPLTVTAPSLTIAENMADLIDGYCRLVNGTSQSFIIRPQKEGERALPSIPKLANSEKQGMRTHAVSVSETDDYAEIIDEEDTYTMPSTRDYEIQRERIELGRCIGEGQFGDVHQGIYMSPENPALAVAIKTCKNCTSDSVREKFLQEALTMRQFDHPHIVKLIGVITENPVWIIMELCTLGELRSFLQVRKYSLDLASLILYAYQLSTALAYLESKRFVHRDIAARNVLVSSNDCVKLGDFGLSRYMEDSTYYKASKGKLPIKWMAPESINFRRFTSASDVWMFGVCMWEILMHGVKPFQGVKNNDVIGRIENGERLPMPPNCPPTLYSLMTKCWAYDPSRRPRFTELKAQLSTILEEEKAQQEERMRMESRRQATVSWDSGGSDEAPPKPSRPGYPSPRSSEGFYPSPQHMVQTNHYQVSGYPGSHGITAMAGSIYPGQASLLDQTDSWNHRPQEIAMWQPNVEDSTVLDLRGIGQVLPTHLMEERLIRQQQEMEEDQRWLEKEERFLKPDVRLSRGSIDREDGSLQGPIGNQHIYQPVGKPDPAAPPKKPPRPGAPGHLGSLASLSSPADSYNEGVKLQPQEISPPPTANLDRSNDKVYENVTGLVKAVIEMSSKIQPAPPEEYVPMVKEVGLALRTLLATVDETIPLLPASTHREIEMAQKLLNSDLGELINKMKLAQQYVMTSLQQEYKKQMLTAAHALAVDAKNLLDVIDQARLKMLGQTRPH
Fibroblast growth factor 2 (Homo sapiens), sequence (P09038 whole entry, looked up): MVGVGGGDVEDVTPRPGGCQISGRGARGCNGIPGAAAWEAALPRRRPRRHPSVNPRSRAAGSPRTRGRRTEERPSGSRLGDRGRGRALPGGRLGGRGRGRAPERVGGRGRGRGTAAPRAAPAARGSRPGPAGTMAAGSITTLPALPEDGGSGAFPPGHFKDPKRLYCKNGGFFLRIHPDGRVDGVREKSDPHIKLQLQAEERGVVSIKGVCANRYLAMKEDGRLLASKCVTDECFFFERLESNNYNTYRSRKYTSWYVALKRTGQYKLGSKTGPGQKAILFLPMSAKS
Luciferin 4-monooxygenase (Photinus pyralis), sequence (P08659 whole entry, looked up): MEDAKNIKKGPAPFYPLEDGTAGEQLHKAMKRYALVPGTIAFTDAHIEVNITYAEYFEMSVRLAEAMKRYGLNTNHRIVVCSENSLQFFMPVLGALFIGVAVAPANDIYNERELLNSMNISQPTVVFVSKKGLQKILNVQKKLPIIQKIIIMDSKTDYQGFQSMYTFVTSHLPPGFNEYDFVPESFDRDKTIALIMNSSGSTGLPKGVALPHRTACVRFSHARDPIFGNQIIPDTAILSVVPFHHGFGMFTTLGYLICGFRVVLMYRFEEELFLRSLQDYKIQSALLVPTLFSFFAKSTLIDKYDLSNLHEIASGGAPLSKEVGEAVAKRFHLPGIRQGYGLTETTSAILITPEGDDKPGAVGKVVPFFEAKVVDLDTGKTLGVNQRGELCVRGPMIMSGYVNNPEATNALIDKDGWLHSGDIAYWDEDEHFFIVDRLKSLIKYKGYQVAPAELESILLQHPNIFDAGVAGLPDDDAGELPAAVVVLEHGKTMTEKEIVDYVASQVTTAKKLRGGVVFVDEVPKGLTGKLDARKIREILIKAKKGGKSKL

As for `CON(C)C(=O)c1nnc2c(n1)[nH]c1ccccc12`, the composite z-score in [1] is 0.795; in [3], -0.0765; in test [4], -0.167; in test [5] it was 0.464; in test [6], 0.128; in test [7], 1.02. For the same molecule, the composite z-score in test [8] was determined as 0.129; in test [9], 0.493; in test [10] it was 0.293; in test [11], 0.459; in [12], 0.607; in test [13], 0.137. The composite z-score is 0.471 in test [14]; 0.545 in test [15]; 0.635 in [16]; 0.596 in test [18]; 0.816 in test [19]. The composite Z-score in test [2] is 0.0617 (inactive). Moreover, the z-score in [17] was -0.448; in [20], -2.33 (inactive).

For the molecule `CCc1cc2c(nc1CC)CCN(CCC(C)=NOC(C)CN1CCCCc3nc(C)c(C)cc31)C2` (stereo not given), the composite z-score is 0.0846 in test [1]; 0.0696 in [3]; -0.0194 in test [4]; 0.467 in test [5]; 1.64 in [6]; 0.304 in test [7]. Also, the composite z-score was 1.28 in test [8]; 0.911 in test [9]; 1.17 in [10]; 0.575 in test [11]; 1.18 in [12]; -0.048 in [13]. Also, the composite z-score stood at 0.874 in test [14]; 1.18 in test [15]; 0.557 in test [16]; 0.979 in test [18]; 0.439 in test [19]. Also, the composite Z-score in [2] was 0.73 (inactive). For the same molecule, the z-score in [17] is 2.45; in [20], -0.0579 (inactive).

With `CO[C@H]1COC(=O)CC=C[C@H](C)[C@H](OC)COC(=O)[C@@H](C)NC(=O)CC=C[C@@H]1C`, the composite z-score in test [1] is -0.487; in test [3] it was -0.0319; in test [4], -0.164; in test [5], -0.54; in test [6], 1.95; in test [7], -0.0788. Also, the composite z-score in test [8] is -0.445; in test [9] it was 1.49; in test [10], -0.898; in test [11], 0.491; in test [12], -1.08; in [13], 0.764. Also, the composite z-score in test [14] is -2.18; in test [15], 1.23; in test [16], 1.47; in test [18], 1.52; in test [19], -0.206. Further, in test [2], the composite Z-score was -0.347 (inactive). Besides, the z-score in test [17] was -0.838; in test [20], 1.14 (inactive).

As to `COc1ccc(O[C@H]2C=C[C@@H](c3ccccc3)O[C@@H]2COC(=O)NCc2cccc3ccccc23)cc1`, the composite z-score in [1] was -0.194; in test [3] it was -0.191; in [4], -0.159; in [5] it was -0.219; in [6], -0.146; in [7], -0.0544. Moreover, the composite z-score was -0.0446 in test [8]; 0.281 in test [9]; 0.335 in test [10]; -0.816 in [11]; -0.406 in test [12]; -0.235 in test [13]. The composite z-score in test [14] is -0.138; in test [15] it was -0.0584; in test [16], 0.353; in test [18] it was 0.0182; in test [19], -0.317. Also, the composite Z-score in test [2] was -0.341 (inactive). Also, the z-score was 1.07 in [17] and 0.441 (inactive) in test [20].

With `C=CC[C@@H]1C=C[C@H](ON=C[C@@H](NS(=O)(=O)c2ccc(C)cc2)[C@H](C)C=CCC(=O)OC)[C@@H](CO)O1`, the composite z-score in [1] is 0.766; in [3], 0.0232; in test [4], -0.0393; in test [5], -0.277; in test [6], -0.327; in [7], 0.0555. For the same molecule, the composite z-score in [8] was -0.483; in test [9], 0.487; in [10], -1.58; in [11], 1.34; in [12], -0.205; in test [13] it was -0.0954. Also, the composite z-score in test [14] was -0.193; in test [15] it was 0.774; in test [16] it was 0.349; in test [18], 0.625; in test [19], 0.511. Further, in test [2], the composite Z-score is 0.819 (inactive). The z-score in test [17] was -0.0376; in test [20], 1.18 (inactive).

Turning to `CO[C@H]1COC(=O)[C@H](C)COC(=O)[C@@H](OCc2ccccc2)C=C[C@@H]1C`, the composite z-score was 0.0996 in test [1]; -0.141 in test [3]; -0.12 in test [4]; -0.342 in [5]; -0.051 in [6]; -0.181 in test [7]. The composite z-score was 0.207 in [8]; 0.225 in test [9]; 0.233 in test [10]; -0.49 in [11]; -1.09 in test [12]; -0.317 in [13]. Further, the composite z-score in [14] is -0.534; in test [15], 0.139; in test [16] it was 0.496; in test [18] it was 0.613; in test [19] it was -0.49. Besides, the composite Z-score in [2] is 0.976 (inactive). The z-score in [17] is 0.877; in [20], -1.56 (inactive).
